Compounds without any hit were thinned out: in the full panel of roughly 83,000, 20% have a hit.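 Each cell line was grown in a 96-well plate and treated with one concentration of compound for 48 hours. Values below 10 were considered active.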 Unmarked numbers belong to inactive results. Activity calls are given as the source filed them.
test system: ACHN renal; experiment: NCI-60 one-dose screen, 48 h (100 = growth as untreated, 0 = no growth, -100 = all killed); settings: 10 µM unless noted

| Compound | growth |
| --- | --- |
| O=C1CN(Cc2ccc(C(=O)NO)cc2)C(=O)[C@@H](Cc2ccccc2)N1 | 103% |
| COc1ncc(-c2ccc3nccc(C#CCCCCC(=O)NO)c3c2)cc1NS(=O)(=O)c1ccc(F)cc1F | 10.7% |
| CCCCCN(CCCCC)CCCCCCCCN1CCCc2ccccc21 | 91.1% |
| CC1Cc2c(Cl)ncnc2N(C)c2ccc(O)cc21 (stereo not drawn) | 84.9% |
| FC(F)(F)c1ccc2c(c1)Sc1ccccc1N2 | 101% |
| Cc1ccc2c(n1)C(=O)C(Cl)=C(Nc1ccc(N3CCN(C)CC3)cc1)C2=O | -93.8% (active) |
| CCOc1cc(/C=N\NC(=O)N/N=C/c2ccc(O)c(OCC)c2)ccc1O | 45.6% |
| C1=C[C@H]2O[C@@H]1c1ccc3[nH]ccc3c12 | 107% |
| CC1(C)CC[C@]2(C(=O)O)CC[C@]3(C)[C@H](CC[C@@H]4[C@@]5(C)CCC(=O)C(C)(C)[C@@H]5CC[C@]43C)[C@H]2[C@H]1OC(=O)C(F)(F)F | -94.1% [100 µM] (active) |
| [2H]C1([2H])CCN(C(=O)C2CC2)c2cc(NS(=O)(=O)c3ccc(-c4cccc(C(N)=O)c4)cc3)ccc21 | 73.5% |
| CCOC(=O)c1sc2nc(-c3cc(OC)c(OC)c(OC)c3)nc(N3CCOCC3)c2c1C | 33.6% |
| O=C(CCN1CCCCC1)c1ccc(Cl)cc1 | 110% |
| O=C1CC(C(F)(F)F)Cc2nc3ccc(Br)cc3cc21 (stereo not drawn) | 91.5% |
| NC(=O)c1cccc(-c2ccc(S(=O)(=O)Nc3ccc4c(c3)N(C(=O)C3CC3)CCC4)cc2)c1 | 79.2% |
| CCOC(=O)CCC[P+](c1ccccc1)(c1ccccc1)c1ccccc1 | 97.9% |
| CC1(C)CC[C@]2(C(=O)O)CC[C@]3(C)C(=CC[C@@H]4[C@@]5(C)C/C(=C/c6cccnc6)[C@H](O)C(C)(C)[C@@H]5CC[C@]43C)[C@@H]2C1 | 2.77% [100 µM] (active) |
| CCC(Br)(CC)C(=O)c1ccc(OCC(=O)O)c(Cl)c1Cl | 108% |

| Compound | growth |
| --- | --- |
| C#C[C@]1(O)CC[C@H]2[C@@H]3CC=C4c5nc(Nc6ccccc6[N+](=O)[O-])sc5CC[C@]4(C)[C@H]3CC[C@@]21C | 70.7% |
| O=C(N/N=C\c1cc(Cl)ccc1O)N/N=C/c1cc(Cl)ccc1O | 27.5% |
| C=C(C)[C@@H]1CC[C@]2(C(=O)NCCNCCNC(=O)OC(C)(C)C)CC[C@]3(C)[C@H](CC[C@@H]4[C@@]5(C)CCC(=O)C(C)(C)[C@@H]5CC[C@]43C)[C@@H]12 | 23.5% [100 µM] |
| Cc1cc(C)c(O)c(CNCCCNCc2cc(C)cc(C)c2O)c1 | 73.6% |
| O=C(Nc1ccc(C(=O)/C=C/c2ccc(N3CCOCC3)cc2)cc1)Nc1ccc([N+](=O)[O-])cc1 | 94.4% |
| C[C@H]1[C@H](C)CC[C@]2(C(=O)N3CCN(C)CC3)CC[C@]3(C)C(=CC[C@@H]4[C@@]5(C)C/C(=C/c6ccco6)C(=O)C(C)(C)[C@@H]5CC[C@]43C)[C@H]12 | 20.8% [100 µM] |
| Nc1nc(Cl)c2ncn(Cc3cc4c(cc3I)OCO4)c2n1 | 56.7% |
| CC1(C)OC2[C@@H](CNC(=O)NC(=O)NC(=O)CI)O[C@@H](n3cnc4c(NC(=O)Nc5ccccc5)ncnc43)[C@H]2O1 (stereo partly drawn) | 66.2% |
| Fc1cc2[nH]ncc2c2c3c(c(-c4cn[nH]c4C(F)(F)F)nc12)C1CCC3C1 (stereo not drawn) | -0.693% (active) |
| CC1Cc2c(Cl)ncnc2N(C)c2ccccc21 (stereo not drawn) | 26% |
| C=C(C)[C@@H]1CC[C@]2(COCCCN)CC[C@]3(C)[C@H](CC[C@@H]4[C@@](C)(CCCNCCCN)[C@H](C(=C)C)CC[C@]43C)[C@@H]12 | -67.5% [100 µM] (active) |
| CCCCCCSc1ncnc2nc[nH]c12 | 96.8% |
| C[C@@H]1C[C@H]2C(=O)O[C@@H](C)[C@H](NC(=O)[C@H](Cc3cc(F)cc(F)c3)NC(=O)Nc3ccc(C4CC4)cc3F)C(=O)N3CCC[C@H]3C(=O)N3CCCC[C@H]3C(=O)N[C@@H](C)C(=O)N2C1 | 11.5% |
| O=[N+]([O-])c1ccc(O)c(-c2nc3ccccc3s2)c1 | 85.6% |
| COc1cc2c(cc1OC(C)=O)C(=O)CCCC2 | 92.5% |
| COc1ccc(CC(C#N)c2ccc(Cl)cc2)cc1 (stereo not drawn) | 102% |

From PubChem BioAssay (NCI)
